The IC50 is the concentration that gives 50% inhibition.

This is one part of the list. Values without a mark were called inactive. The rule behind the calls is not given here.

The test is described as follows: beacon detection-step fluorescence artefacts – biochemical, fluorescent molecular beacon, artefact control for DNMT1 inhibitor project, dose response (AID 602382). Conditions: spectral interference counter-screen. Background: A counterscreen serves to expose hits that act by an unwanted route or on another target.

In the case of `Cc1c(C(=O)O)cccc1-n1c(C)cc(/C=C2\C(=O)NC(=O)N(c3ccc4c(c3)OCO4)C2=O)c1C`, the IC50 was more than 99 µM.

For the origin of these results see PubChem BioAssay AID602382 (Sanford-Burnham Center for Chemical Genomics, 2012).
